Experimental data from paper PMC7862700, “An all-to-all approach to the identification of sequence-specific readers for epigenetic DNA modifications on cytosine”.

Target: T1, ETV3L (Homo sapiens, UniProt Q6ZN32 1-361)
T1 sequence: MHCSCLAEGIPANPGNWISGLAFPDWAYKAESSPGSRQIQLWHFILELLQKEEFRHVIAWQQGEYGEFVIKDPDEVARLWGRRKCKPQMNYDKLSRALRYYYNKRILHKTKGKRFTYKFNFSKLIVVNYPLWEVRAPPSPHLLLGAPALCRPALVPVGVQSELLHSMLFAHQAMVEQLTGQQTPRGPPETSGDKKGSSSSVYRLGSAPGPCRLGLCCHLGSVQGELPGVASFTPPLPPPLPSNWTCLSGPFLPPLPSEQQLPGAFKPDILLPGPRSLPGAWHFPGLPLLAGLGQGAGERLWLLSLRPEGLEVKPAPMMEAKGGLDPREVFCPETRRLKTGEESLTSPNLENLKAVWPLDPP
Experiment: DAPPL (digital affinity profiling via proximity ligation, sequencing); 10 mM Tris-HCl pH 7.5, 50 mM NaCl, 1 mM DTT, 4% glycerol, room temperature, 30 min; GST-TFs on glutathione beads, 16-mer random dsDNA library, 0.1% formaldehyde crosslink after washing; high values mean tight binding
Conditions: protein: recombinant; tags: N-terminal GST; dsDNA, one strand shown
Summary of the method: (§1)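 The binding signal reported is, for every hexamer, its read frequency for a factor over its read frequency for the tag-only sample. Reads came from pools of yeast-expressed, GST-fused human transcription factors on glutathione beads, barcoded with DNA and mixed with that sample, which were incubated with 200 nmole of a random double-stranded 16-mer DNA library in Tris/NaCl/DTT/glycerol buffer at room temperature for 30 min. After washing, the pools were crosslinked with 0.1% formaldehyde, proximity-ligated with BsaI/T4 ligase for 1 h at 37 °C, PCR-amplified and sequenced on an Illumina NextSeq500.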

Row | Sequence | binding signal
1 | TAGGCA | 1.02 fold enrichment (6-mer frequency, TF over GST control)
2 | CGCCAC | 1.03 fold enrichment (6-mer frequency, TF over GST control)
3 | CATATG | 1.06 fold enrichment (6-mer frequency, TF over GST control)
4 | GTATTG | 1.01 fold enrichment (6-mer frequency, TF over GST control)
5 | GCCCTG | 1.08 fold enrichment (6-mer frequency, TF over GST control)
6 | CCTAGG | 1.03 fold enrichment (6-mer frequency, TF over GST control)
7 | CAGCTC | 1.11 fold enrichment (6-mer frequency, TF over GST control)
8 | GTGTCT | 1.09 fold enrichment (6-mer frequency, TF over GST control)
9 | ACGCGC | 1.09 fold enrichment (6-mer frequency, TF over GST control)

Target: T2, ETS2 (Homo sapiens, UniProt P15036 1-469)
T2 sequence: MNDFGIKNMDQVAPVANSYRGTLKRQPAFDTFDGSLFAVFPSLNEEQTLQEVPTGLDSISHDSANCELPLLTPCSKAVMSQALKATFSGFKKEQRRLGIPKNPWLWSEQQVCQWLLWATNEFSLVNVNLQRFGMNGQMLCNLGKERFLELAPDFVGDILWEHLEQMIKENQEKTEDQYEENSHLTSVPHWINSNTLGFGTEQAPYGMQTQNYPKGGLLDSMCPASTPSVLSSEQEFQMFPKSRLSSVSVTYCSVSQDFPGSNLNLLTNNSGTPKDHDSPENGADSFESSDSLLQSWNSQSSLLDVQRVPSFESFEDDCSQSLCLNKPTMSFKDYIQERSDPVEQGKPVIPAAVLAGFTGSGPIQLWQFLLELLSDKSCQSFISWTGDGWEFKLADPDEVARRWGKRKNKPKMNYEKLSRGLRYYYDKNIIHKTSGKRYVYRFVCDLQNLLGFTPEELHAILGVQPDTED
Experiment: as above
Conditions: protein: recombinant; tags: N-terminal GST; dsDNA, one strand shown
Summary of the method: as §1

Row | Sequence | binding signal
10 | AAAGGC | 1 fold enrichment (6-mer frequency, TF over GST control)
11 | CATATG | 1.04 fold enrichment (6-mer frequency, TF over GST control)
12 | GTATTG | 1 fold enrichment (6-mer frequency, TF over GST control)
13 | CAGCTC | 1.06 fold enrichment (6-mer frequency, TF over GST control)
14 | GTATGA | 1.01 fold enrichment (6-mer frequency, TF over GST control)
15 | GTGTCT | 1.03 fold enrichment (6-mer frequency, TF over GST control)
16 | ACCTGT | 1.04 fold enrichment (6-mer frequency, TF over GST control)
17 | GTGGCC | 1.01 fold enrichment (6-mer frequency, TF over GST control)

Target: T3, SPDEF (Homo sapiens, UniProt O95238 1-335)
T3 sequence: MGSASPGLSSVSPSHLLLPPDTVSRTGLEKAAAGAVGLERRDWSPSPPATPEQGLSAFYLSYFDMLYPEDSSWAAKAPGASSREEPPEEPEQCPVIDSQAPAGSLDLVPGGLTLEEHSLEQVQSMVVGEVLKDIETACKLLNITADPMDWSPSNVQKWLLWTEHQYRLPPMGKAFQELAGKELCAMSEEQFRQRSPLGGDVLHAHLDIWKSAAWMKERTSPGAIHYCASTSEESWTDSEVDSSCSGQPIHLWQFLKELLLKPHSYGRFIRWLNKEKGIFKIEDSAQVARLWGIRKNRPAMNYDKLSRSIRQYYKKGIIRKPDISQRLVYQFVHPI
Experiment: as above
Conditions: protein: recombinant; tags: N-terminal GST; dsDNA, one strand shown
Summary of the method: as §1

Row | Sequence | binding signal
18 | CGCCAC | 1.05 fold enrichment (6-mer frequency, TF over GST control)
19 | GTATTG | 1 fold enrichment (6-mer frequency, TF over GST control)
20 | ATCACG | 1.07 fold enrichment (6-mer frequency, TF over GST control)
21 | CCTAGG | 1.02 fold enrichment (6-mer frequency, TF over GST control)
22 | GTGTCT | 1.09 fold enrichment (6-mer frequency, TF over GST control)
23 | ACGCGC | 1.06 fold enrichment (6-mer frequency, TF over GST control)

Target: T4, ETV7 (Homo sapiens, UniProt Q9Y603 1-341)
T4 sequence: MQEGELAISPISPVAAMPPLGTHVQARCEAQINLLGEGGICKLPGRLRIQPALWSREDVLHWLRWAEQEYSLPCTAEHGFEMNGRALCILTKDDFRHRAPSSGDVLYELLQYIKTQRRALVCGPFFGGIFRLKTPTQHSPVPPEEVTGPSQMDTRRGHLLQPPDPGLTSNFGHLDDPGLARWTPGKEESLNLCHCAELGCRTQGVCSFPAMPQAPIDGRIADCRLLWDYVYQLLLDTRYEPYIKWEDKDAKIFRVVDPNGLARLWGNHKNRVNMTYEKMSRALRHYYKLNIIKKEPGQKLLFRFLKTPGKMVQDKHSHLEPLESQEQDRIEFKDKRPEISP
Experiment: as above
Conditions: protein: recombinant; tags: N-terminal GST; dsDNA, one strand shown
Summary of the method: as §1

Row | Sequence | binding signal
24 | AAAGGC | 1.03 fold enrichment (6-mer frequency, TF over GST control)
25 | TAGGCA | 1.06 fold enrichment (6-mer frequency, TF over GST control)
26 | CATATG | 1.14 fold enrichment (6-mer frequency, TF over GST control)
27 | AACGCG | 1.02 fold enrichment (6-mer frequency, TF over GST control)
28 | ACCTGT | 1.07 fold enrichment (6-mer frequency, TF over GST control)
29 | GTGGCC | 1.01 fold enrichment (6-mer frequency, TF over GST control)

Target: T5, ELF5 (Homo sapiens, UniProt Q9UKW6-2 1-255)
T5 sequence: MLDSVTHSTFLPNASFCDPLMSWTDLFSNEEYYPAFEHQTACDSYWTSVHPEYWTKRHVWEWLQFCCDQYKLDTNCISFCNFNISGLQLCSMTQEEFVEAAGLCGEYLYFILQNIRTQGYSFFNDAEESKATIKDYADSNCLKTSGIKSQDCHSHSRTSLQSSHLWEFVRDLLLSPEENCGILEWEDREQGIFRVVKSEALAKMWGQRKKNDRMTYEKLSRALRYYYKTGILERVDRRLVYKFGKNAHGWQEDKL
Experiment: as above
Conditions: protein: recombinant; tags: N-terminal GST; dsDNA, one strand shown
Summary of the method: as §1

Row | Sequence | binding signal
30 | AAAGGC | 1 fold enrichment (6-mer frequency, TF over GST control)
31 | CGCCAC | 1.05 fold enrichment (6-mer frequency, TF over GST control)
32 | AACGCG | 1.03 fold enrichment (6-mer frequency, TF over GST control)
33 | ATCACG | 1.02 fold enrichment (6-mer frequency, TF over GST control)
34 | GTGTCT | 1.13 fold enrichment (6-mer frequency, TF over GST control)
35 | ACCTGT | 1.04 fold enrichment (6-mer frequency, TF over GST control)
